Among the test systems are HCT-15 colon; HT29 colon; SNB-19 CNS; U251 CNS; PC-3 prostate; SK-MEL-5 melanoma; UACC-62 melanoma; LOX IMVI melanoma; SK-MEL-28 melanoma; SK-MEL-2 melanoma; EKVX NSCLC; SN12C renal; UO-31 renal; TK-10 renal; ACHN renal; CAKI-1 renal; A498 renal; CCRF-CEM leukemia; MOLT-4 leukemia.
Test in all cases: NCI-60 one-dose screen, 48 h (100 = growth as untreated, 0 = no growth, -100 = all killed)
Holding throughout (details): 10 µM unless noted

Compounds without any hit were thinned out: in the full panel of roughly 83,000, 20% have a hit.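 Testing used 96-well plates and a 48-hour single-concentration exposure. Example: -40 means 40% of the starting cells died.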 Unmarked numbers belong to inactive results. The source made the active and inactive calls. The calls were made as follows: active = growth percent below 10; inactive = the rest.

`COc1ccc(-c2nc3sccn3c2/C=C/C(=O)c2ccc3c(c2)OCO3)cc1`: the growth in the experiment on HCT-15 colon was 59.3%; with HT29 colon, 85%; with SNB-19 CNS it was 80.6%; with U251 CNS, 55.1%; with PC-3 prostate, 58.6%; with SK-MEL-5 melanoma, 78.7%. Moreover, the growth with UACC-62 melanoma is 57.2%; in the experiment with LOX IMVI melanoma it was 38.4%; in the experiment on SK-MEL-28 melanoma it was 105%; in the experiment on SK-MEL-2 melanoma it was 87.4%; in the experiment on EKVX NSCLC it was 85.4%; in the experiment on SN12C renal, 86.1%. In addition, the growth in the experiment with UO-31 renal is 73.5%; in the experiment on TK-10 renal, 119%; in the experiment with ACHN renal, 73.3%; in the experiment on CAKI-1 renal, 78.3%; in the experiment on A498 renal it was 113%; with CCRF-CEM leukemia, 18.3%. Moreover, in the experiment with MOLT-4 leukemia, the growth was 37.3%.
As for `COC(=O)C1=C(C(=O)ON)C2C=CC1(C(Cc1ccccc1)Nc1ccccc1)O2` (configuration not stated), the growth was -53.8% (active) with HCT-15 colon; 37.9% in the experiment with HT29 colon; 106% with SNB-19 CNS; 94.6% with U251 CNS; 100% with PC-3 prostate; 104% in the experiment with SK-MEL-5 melanoma. The growth in the experiment on UACC-62 melanoma was 89.9%; with LOX IMVI melanoma, 75.8%; in the experiment on SK-MEL-28 melanoma, 65.4%; with SK-MEL-2 melanoma, 86.7%; in the experiment on EKVX NSCLC, 91.9%; in the experiment with SN12C renal it was 87.4%. Also, the growth in the experiment on UO-31 renal is 16.9%; in the experiment on TK-10 renal, -63.7% (active); with ACHN renal, -99.7% (active); in the experiment with CAKI-1 renal, 57.3%; in the experiment with CCRF-CEM leukemia it was -7.87% (active); in the experiment on MOLT-4 leukemia, 12.9%.
For the molecule `O=S(=O)(NCCNc1nccc(-c2c(-c3cccc(O)c3)nc3occn23)n1)c1ccc(Cl)cc1`, the growth is 113% with HCT-15 colon; 62.9% in the experiment on HT29 colon; 118% in the experiment on SNB-19 CNS; 110% in the experiment on U251 CNS; 96.5% in the experiment on PC-3 prostate; 52.2% in the experiment with SK-MEL-5 melanoma. Moreover, the growth in the experiment on UACC-62 melanoma is 19.2%; in the experiment on LOX IMVI melanoma, 72.3%; with SK-MEL-28 melanoma, 48.2%; in the experiment with SK-MEL-2 melanoma it was 83.4%; in the experiment with EKVX NSCLC, 125%; in the experiment on SN12C renal it was 100%. The growth is 110% in the experiment with UO-31 renal; 143% with TK-10 renal; 98.5% with ACHN renal; 79.6% with CAKI-1 renal; 106% in the experiment on CCRF-CEM leukemia; 103% with MOLT-4 leukemia.
As for `CCCCCN1C=C/C(=C\C(=O)N(C)c2ccc(OC(F)(F)F)cc2)c2ccccc21`, the growth is 99.8% in the experiment on HCT-15 colon; 81.2% in the experiment with HT29 colon; 96.9% in the experiment on SNB-19 CNS; 95.4% in the experiment on U251 CNS; 96.5% in the experiment with SK-MEL-5 melanoma; 89.3% in the experiment with UACC-62 melanoma. Besides, the growth with LOX IMVI melanoma is 101%; with SK-MEL-28 melanoma it was 109%; with SK-MEL-2 melanoma, 101%; in the experiment on EKVX NSCLC, 87.2%; with SN12C renal, 96%; in the experiment on UO-31 renal, 77.4%. In addition, the growth in the experiment with TK-10 renal was 105%; with ACHN renal it was 108%; in the experiment with CAKI-1 renal it was 89.4%; in the experiment with CCRF-CEM leukemia, 104%; in the experiment with MOLT-4 leukemia it was 95.8%.

The record behind these values is PubChem BioAssay (NCI).
